From PubChem
PAFAH1B2 inh = inhibitors of human PAFAH1B2; AID 492953; P68402; inhibition, % at 3.39 µM; recombinant PAFAH1B2, FP-rhodamine activity probe, fluorescence polarization; 340,000 compounds, 1.2% hits;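 active = inhibition above the mean of all tested compounds plus 3 SD, cut at about 24% in these data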;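 note: 0% = enzyme with DMSO and 100% = wells lacking PAFAH1B2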
PP1 inh = blocks human PP1-alpha phosphatase, a PP5 counter-screen. 320,000 compounds, 0.9% hits. inhibition, % at 6.7 µM. purified PP1alpha, OMFP fluorescence. P62136;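 active = inhibition above the mean inhibition of all tested compounds plus 3 SD, computed separately for each screening campaign, cut at about 15% in these data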
PP5 inh = blocks human protein phosphatase 5 activity. P53041. purified PP5c, OMFP substrate fluorescence. inhibition, % at 6.7 µM. 320,000 compounds, 0.18% hits. AID 1987;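 active = inhibition above the campaign's mean inhibition across all tested compounds plus 3 SD, cut at about 9.5% in these data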;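 note: 0% = DMSO only and 100% = 100 µM cantharidin control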
PAFAH1B3 inh = blocks human PAF acetylhydrolase 1B catalytic subunit 3. Q15102. recombinant PAFAH1B3, FP-rhodamine probe, fluorescence polarization. inhibition, % at 3.39 µM. 340,000 compounds, 0.28% hits. AID 492972;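 active = inhibition above the screen-wide average of all tested compounds plus 3 SD, cut at about 25% in these data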;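 note: 0% = enzyme with DMSO only and 100% = wells lacking PAFAH1B3 protein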
PAFAH2 FP inh = inhibitors of human PAFAH2; AID 492956; 340,000 compounds, 0.99% hits; inhibition, % at 3.39 µM; recombinant PAFAH2, FP-rhodamine activity probe, fluorescence polarization;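 active = inhibition above the mean over all tested compounds plus 3 SD, cut at about 30% in these data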;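 note: inhibitors block probe labeling of enzyme so polarization drops; 0% = enzyme with DMSO and 100% = wells lacking PAFAH2 protein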
pPAFAH inh = inhibitors of human plasma PAF acetylhydrolase (pPAFAH) | recombinant pPAFAH, FP-rhodamine probe fluorescence polarization | inhibition, % at 3.39 µM | 330,000 compounds, 1.5% hits | AID 463082;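 active = inhibition above the mean inhibition across the screen plus 3 SD, cut at about 25% in these data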;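 note: inhibitors block binding of the rhodamine activity-based probe so polarization drops; 0% = enzyme with DMSO and 100% = wells lacking pPAFAH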
Target sequence (Q13093 whole entry, looked up): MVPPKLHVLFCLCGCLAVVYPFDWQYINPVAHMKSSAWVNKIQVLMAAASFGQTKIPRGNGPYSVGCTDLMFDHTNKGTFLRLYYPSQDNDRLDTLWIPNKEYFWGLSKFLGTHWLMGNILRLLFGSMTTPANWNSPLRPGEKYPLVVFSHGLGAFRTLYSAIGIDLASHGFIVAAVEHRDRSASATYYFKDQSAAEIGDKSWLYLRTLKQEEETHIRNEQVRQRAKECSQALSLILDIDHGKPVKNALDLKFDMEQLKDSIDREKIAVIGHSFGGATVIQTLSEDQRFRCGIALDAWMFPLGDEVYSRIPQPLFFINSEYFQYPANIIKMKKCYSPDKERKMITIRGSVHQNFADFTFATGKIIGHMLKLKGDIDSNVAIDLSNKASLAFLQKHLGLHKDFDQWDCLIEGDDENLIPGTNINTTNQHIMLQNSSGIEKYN
PP5 conf = confirmation of human PP5 phosphatase inhibitors; shares compounds with PP5 inh; Purified PP5, fluorogenic phosphatase substrate, fluorescence; inhibition, % at 6.7 µM; 460 compounds, 22% hits; in the data active = inhibition above about 9.5%
PP1 counter 3x = counter-screen for PP5 inhibitors: human PP1 phosphatase inhibition; 460 compounds, 4% hits; PP1 enzyme, fluorescent phosphatase substrate; shares compounds with PP5 inh; inhibition, % at 6.7 µM; in the data active = inhibition above about 16%
Starred values were filed as active, the others as inactive; / = no result shown. Only some compounds are listed: those with a hit (about 3.4% of all), similar ones and a draw of the others.

SMILES	PAFAH1B2 inh	PP1 inh	PP5 inh	PAFAH1B3 inh	PAFAH2 FP inh	pPAFAH inh	PP5 conf	PP1 counter 3x
Cc1c(N=c2c(=O)c3ccccc3c2=O)c(=O)n(-c2ccccc2)n1C	/	2	13*	/	/	2	35*	12
COc1ccc(C2NCCc3c2[nH]c2ccccc32)cc1CN1CCc2cc(OC)c(OC)cc2C1C (stereo not drawn)	5	/	/	0	5	/	/	/
NNC(=O)CCc1ccc(S(=O)(=O)N2CCOCC2)cc1	2	-3	11*	7	5	3	-1	-1
CCCCNc1c([N+](=O)[O-])cc(C)cc1[N+](=O)[O-]	5	-2	0	5	0	6	/	/
CCCNC(=O)c1nc(C)n(-c2cc(Cl)cc(Cl)c2)n1	3	1	0	5	5	-3	/	/
O=C(Nc1ccccc1C(=O)N1CCOCC1)C1CC(=O)N(C2CCCC2)C1 (stereo not drawn)	0	1	13*	4	-11	2	-3	-4
OCCNc1nc(N2CCN(c3ccccc3)CC2)nc2ccccc12	1	-2	0	9	1	3	/	/
CCc1ccc(C2=NN(c3ccc(S(N)(=O)=O)cc3)C(c3ccc(F)cc3)C2)cc1 (stereo not drawn)	1	-2	12*	11	3	24	2	1
COc1cc(OC)c(C2C(C(=O)Nc3ccccc3)=C(C)Nc3ncnn32)cc1OC (stereo not drawn)	-3	-7	0	0	-8	4	/	/
CCN(CC)c1ccc(NC(=O)CN2CCN(c3ccc(F)cc3)CC2)cc1	5	1	1	-5	-2	7	/	/
CCC(C)NS(=O)(=O)c1ccc(NC(=O)C(Sc2ccccc2)c2ccccc2)cc1 (stereo not drawn)	-26	2	4	-45	-70	-24	/	/
COc1ccc(OC)c(C2=Nn3c(nnc3-c3cccc(OC(C)C)c3)SC2)c1	5	3	12*	4	-4	2	0	0
COc1ccc(C2NCCc3c2[nH]c2ccccc32)cc1COc1ccc(F)cc1 (stereo not drawn)	1	17*	4	9	-12	6	/	/
O=C1C(NS(=O)(=O)c2ccc(Br)cc2)=C(N2CCCCC2)C(=O)c2ccccc21	8	5	1	12	6	11	/	/
COc1cc(OC)c(C2C(C(=O)Nc3ccc(C)cc3C)=C(C)Nc3ncnn32)cc1OC (stereo not drawn)	5	2	15*	4	3	-3	-3	-3
CCc1cccc(CC)c1NC(=O)COC(=O)CC1c2ccccc2CCN1S(=O)(=O)c1ccc(F)cc1 (stereo not drawn)	7	6	3	2	15	19	/	/
CCCCNS(=O)(=O)c1ccc(NC(=O)C(Sc2ccccc2)c2ccccc2)cc1 (stereo not drawn)	-37	8	10*	-58	-74	-45	4	3
COc1ccc(C2=NN(C(=O)CN3CCCCC3)C(c3ccc(OC)cc3)C2)cc1 (stereo not drawn)	5	0	17*	10	3	6	-3	-4
Cc1[nH]n(-c2ccccc2)c(=O)c1C(C[N+](=O)[O-])c1ccc(F)cc1 (stereo not drawn)	9	-1	13*	-9	0	4	-1	-3
O=C(Cn1c(NCCO)nc2ccccc21)c1ccco1	7	-5	10*	-5	1	6	-5	-4
O=S(=O)([N-]c1nc2ccccc2nc1-n1cc[n+](Cc2ccccc2)c1)c1ccccc1	1	-4	-3	4	14	8	/	/
O=C(O)CC(NS(=O)(=O)c1ccc(Br)cc1)c1ccco1 (stereo not drawn)	28*	-2	1	1	7	0	/	/
COCC(=O)N(Cc1cc2cc(C)ccc2[nH]c1=O)c1ccccc1	2	0	1	12	1	-1	/	/
CCC1(c2ccccc2)NC(=O)N(CC(=O)Nc2cccnc2Cl)C1=O (stereo not drawn)	0	-1	-1	1	5	4	/	/
CCOc1cc(S(=O)(=O)n2cc(-c3ccc(F)cc3)c(N)n2)cc(OCC)c1OCC	2	6	11*	-1	0	7	5	0
SMILES	PAFAH1B2 inh	PP1 inh	PP5 inh	PAFAH1B3 inh	PAFAH2 FP inh	pPAFAH inh	PP5 conf	PP1 counter 3x
O=[N+]([O-])c1cccc(S(=O)(=O)[N-]c2nc3ccccc3nc2-n2cc[n+](Cc3ccccc3)c2)c1	5	5	13*	8	3	5	-2	2
Oc1ccccc1/C=N/Nc1cc(N2CCCC2)nc(N2CCCC2)n1	0	8	14*	15	-5	1	44*	6
COCC(=O)N(Cc1cc2cccc(C)c2[nH]c1=O)c1ccccc1	-1	-3	10.0*	4	5	0	-2	-3
Cc1cn2c(=O)c(C(=O)N3CCN(c4ccccc4)CC3)cnc2s1	4	-4	-1	3	2	-1	/	/
CCN(C(=O)CSc1ccc2c(c1)OCCO2)C1CCS(=O)(=O)C1 (stereo not drawn)	1	-1	2	8	-3	1	/	/
O=C(CN1C(=O)NC(c2ccccc2)(c2ccccc2)C1=O)Nc1cccnc1Cl	3	-1	12*	12	0	3	-5	-4
CCOc1ccc(S(=O)(=O)n2cc(-c3ccc(F)cc3)c(N)n2)cc1	9	2	4	11	1	2	/	/
COc1ccc(C2=Nn3c(nnc3-c3ccncc3)SC2)cc1	3	-3	12*	-2	-2	-2	-3	-3
O=C(O)CC1c2ccccc2CCN1S(=O)(=O)c1ccc(F)cc1 (stereo not drawn)	31*	2	0	1	-6	4	/	/
Cc1csc(=Nc2c(C)n(C)n(-c3ccccc3)c2=O)n1-c1ccccc1	0	-6	1	5	-4	2	/	/
O=C(Cn1c(NCCO)nc2ccccc21)NCCc1ccccc1	1	2	3	5	3	4	/	/
O=C(CNC(=O)c1ccccc1)OCc1nnc(-c2ccccc2)o1	1	-6	0	-3	6	5	/	/
O=C1C(Nc2ccccc2)=C(N2CCCCC2)C(=O)c2ccccc21	17	2	10*	60*	37*	5	33*	0
COc1ccccc1CC(=O)N1CCN(S(=O)(=O)c2cccs2)CC1	0	-3	2	9	6	3	/	/
Cn1c(=O)c(C(=O)NCc2ccccc2Cl)c(O)c2ccccc21	0	-2	1	3	-7	2	/	/
O=C(O)Cc1sc(Nc2cccc3ccccc23)nc1-c1ccccc1	13	-4	-1	1	6	4	/	/
